Laboratory results as given in ChEMBL document CHEMBL1201862, “PubChem BioAssay data set” (2004).
The whole screen tested about 52,000 sequences, of which about 3,900 (7.5%) were called active. Rule as the data show it: active = GI50 up to about 1.1 µM and inactive = higher. Only a sample is shown. Measured potencies and affinities stand elsewhere.

system: RXF 393

Row | Substance | GI50 [µM]
1 | [Bis(aminomethyl)tetramethylenesilane]tetrachloropaltinum(IV), CHEMBL2146189 | 25.4
2 | [Bis(aminomethyl)pentamethylenesilane]tetrachloropaltinum(IV), CHEMBL2146204 | 7.35
3 | [Bis(aminomethyl)dimethylsilane]tetrachloroplatinum(IV), CHEMBL2146190 | 3.59
4 | [Bis(aminomethyl)dimethylsilane]dichloroplatinum (II), CHEMBL2146201 | 34.2
5 | [Bis(aminomethyl)pentamethylenesilane]dichloropaltinum(II), CHEMBL2146202 | 2.92
6 | cis-Bis[[(trimethylsilyl)methyl]amino]tetrachloroplatinum(IV), CHEMBL2146191 | 2.72
7 | [Bis(aminomethyl)tetramethylenesilane]dichloropaltinum(II), CHEMBL2146205 | 12.6
8 | [Bis(aminomethyl)diethylsilane]tetrachloroplatinum(IV), CHEMBL2146203 | 17.4
9 | CISPLATIN, CHEMBL11359 | 3.33
10 | mu-(1,7-nanodiamine-N,N')bis-(cis-aminedichloroplatimum (II)), CHEMBL2146215 | 15.4
